Screening data: PubChem, several laboratories
Rows were chosen to be rich in hits. Some 3.5% of all compounds tested hit in one or more screens of this group.
Anthrax LF prot – anthrax lethal factor protease inhibition; multiplex microsphere protease cleavage assay, LF; inhibition, % at 10 µM; 360,000 tested, 0.12% active; further: plate controls were buffer without enzyme for full effect and enzyme alone for no effect
BoNT F protease – blocks Botulinum neurotoxin F light chain protease; AID 588497; Multiplex microsphere protease cleavage assay, flow cytometry; 360,000 tested, 0.22% active; inhibition, % at 10 µM; in the data active means inhibition above about 35%, passing the limit was not always enough; inconclusive means no clear call, values can overlap the other calls; further: plate controls were buffer without enzyme for full effect and enzyme alone for no effect
3CLpro inhibitor – SARS-CoV 3CLpro protease inhibition | recombinant SARS-CoV 3CLpro, quenched FRET peptide cleavage | 290,000 tested, 0.14% active | P0C6X7 | AID 1706 | inhibition, % at 6 µM; in the data active means inhibition above about 12%
BoNT A protease – inhibitors of Botulinum neurotoxin A light chain protease; multiplex microsphere protease substrate cleavage, flow cytometry; inhibition, % at 10 µM; 360,000 tested, 0.17% active; further: plate controls were buffer without enzyme for full effect and enzyme alone for no effect
Autofluor counter – flagged as autofluorescent in microsphere protease counterscreen; fluorescence intensity (test concentration not listed); 360,000 tested, 3.1% active; compound autofluorescence counterscreen, microsphere flow cytometry; stronger effect = higher value; in the data active means fluorescence intensity above about 16000; inconclusive means no clear call, values can overlap the other calls
* hit, by the source's call; ? = inconclusive; · = no result shown. Unless noted, no stated cut-off is given here; in the data, active means inhibition above about 30%; inconclusive means no clear call, values can overlap the other calls; inactive means below that.

SMILES	Anthrax LF prot	BoNT F protease	3CLpro inhibitor	BoNT A protease	Autofluor counter
COc1ccc(NC(=O)N2CCN(C(=O)Nc3ccc(OC)cc3)CC2)cc1	-5	-2	6	0	3399
CC(C)(CO)NC(=O)CC1C(=O)NCCN1CC(c1ccccc1)c1ccccc1 (centres undefined)	-5	-3	-1	-1	4431
CNC(=O)C1CC(=O)N(c2ccc(OCC(=O)Nc3ccccc3)cc2)C1 (centres undefined)	-8	-3	·	-1	3727
Clc1cccc(Oc2ncc(CN3CCOCC3)s2)c1	1	4	3	2	21630*
Cc1cc(C)n(C(=O)/C(C#N)=N\Nc2ccccc2[N+](=O)[O-])n1	-4	-6	1	-1	4519
C=CCn1c(C(CCC(C)C)CC(C)(C)O)n[nH]c1=S (centres undefined)	0	-6	1	-4	24772*
O=S(=O)(c1cccc2nsnc12)N1CCc2ccccc2C1	-4	7	1	?	21361*
CCSc1nnc(NC(=O)CSc2sc3c(O)cc(=O)[nH]c3c2C#N)s1	-5	-4	-1	-1	5780
O=c1c2ccccc2nnn1Cc1ccc(Br)cc1	3	-2	1	-1	4408
CC1CCCN(S(=O)(=O)c2ccc(NC(=O)c3cccc(-n4cnnn4)c3)cc2)C1 (centres undefined)	-2	0	0	1	20061*
CC1CCN(CC(=O)Nc2cc(C(F)(F)F)ccc2Cl)CC1	-3	-13	-6	-1	2523
COc1ccc(CC(=O)NCCc2ccc(S(N)(=O)=O)cc2)cc1	1	3	8	?	19944*
Cc1csc2ncc(C(=O)N3c4ccccc4CC3C)c(=O)n12 (centres undefined)	-5	9	-4	1	4519
Cc1cc(=O)oc2cc(OC(C)C(=O)NC3(C#N)CCCCC3)ccc12 (centres undefined)	0	-3	·	0	3881
O=C1C2ON(c3ccccc3)C(c3ccccc3F)C2C(=O)N1c1ccccc1 (centres undefined)	1	-1	-1	0	2652
Cc1ccc(CNS(=O)(=O)c2ccc3c(c2)OCCO3)cc1	-2	-4	1	0	11288
C=CCn1c(=O)c2ccccc2n2c(SC(C)C(N)=O)nnc12 (centres undefined)	2	-1	-1	-2	3436
O=C(CSc1nnc(Nc2ccccc2)s1)Nc1ccc(S(=O)(=O)N2CCOCC2)cc1	-2	4	5	1	2640
O=C(c1ccccc1)N1CCn2c(nc3ccccc32)C1	1	4	5	?	19484*
COc1cccc(-c2cc(C(F)(F)F)nc(-n3cc(C)cn3)n2)c1	-1	-12	0	-2	4918
CCOC(=O)C1=CCN(S(=O)(=O)c2ccc(C)cc2)C1c1cccc2ccccc12 (centres undefined)	-6	2	·	0	5669
Nc1ncnc2nc(SCCN3CCCCC3)[nH]c12	-2	0	-5	0	16379*
CN1CCN(C(=O)COc2ccc(S(=O)(=O)NCc3ccccc3)cc2Cl)CC1	-7	-3	2	0	9545
CCSc1ccccc1C(=O)Nc1nncs1	0	-8	3	0	3808
CC(C)Cc1nnc(NC(=O)c2ccc3c(=O)n4c(nc3c2)CCC4)s1	·	·	-3	·	·
SMILES	Anthrax LF prot	BoNT F protease	3CLpro inhibitor	BoNT A protease	Autofluor counter
CCn1nnc(NC(=O)CSc2ccc(Cl)cc2)n1	-1	-4	-1	-3	24449*
COc1ccc(-c2cn3ccccc3n2)cc1OC	-1	9	-3	6	20804*
Cc1ccccc1-c1nc(CN2CCCC(C(=O)NCCCN3CCOCC3)C2)c(C)o1 (centres undefined)	0	0	-5	0	24221*
COc1ccc(OCCn2ccnc2)cc1	-7	-5	-1	-4	3725
COCCNC(=O)/C(C#N)=C/c1cn(CC(=O)NCc2ccco2)c2ccccc12	-6	8	-6	2	3970
CC1CC(=O)c2cnc(N)nc2C1 (centres undefined)	-11	-4	-7	-2	22837*
CSc1ccc(C2Nc3ccccc3-c3cc(C)nn32)cc1 (centres undefined)	-2	4	3	3	21584*
CCN(CC(=O)Nc1ccccc1OC)C(=O)/C=C/c1cccs1	-1	?	·	6	?
CNC(=O)c1c(NC(=O)CS(=O)(=O)c2ccc(Cl)cc2)sc(C)c1C	-1	-10	·	4	?
COc1cccc(CNC(=O)CCS(=O)(=O)c2ccc3c(c2)oc(=O)n3C)c1	0	2	0	0	5936
